This passage reports residual activity results from ChEMBL document CHEMBL2218924, “A broad activity screen in support of a chemogenomic map for kinase signalling research and drug discovery” (Biochem J, 2013).

For test [1], the target named is Ribosomal protein S6 kinase alpha-4 (Homo sapiens) (UniProt O75676). As to conditions: at 1 µM.
Test [2] has the same target. As to conditions: at 10 µM.
In test [3] the target is SRSF protein kinase 3 (Homo sapiens) (UniProt Q9UPE1). Conditions: at 1 µM.
Sequence of SRSF protein kinase 3 (Homo sapiens) (Q9UPE1 whole entry): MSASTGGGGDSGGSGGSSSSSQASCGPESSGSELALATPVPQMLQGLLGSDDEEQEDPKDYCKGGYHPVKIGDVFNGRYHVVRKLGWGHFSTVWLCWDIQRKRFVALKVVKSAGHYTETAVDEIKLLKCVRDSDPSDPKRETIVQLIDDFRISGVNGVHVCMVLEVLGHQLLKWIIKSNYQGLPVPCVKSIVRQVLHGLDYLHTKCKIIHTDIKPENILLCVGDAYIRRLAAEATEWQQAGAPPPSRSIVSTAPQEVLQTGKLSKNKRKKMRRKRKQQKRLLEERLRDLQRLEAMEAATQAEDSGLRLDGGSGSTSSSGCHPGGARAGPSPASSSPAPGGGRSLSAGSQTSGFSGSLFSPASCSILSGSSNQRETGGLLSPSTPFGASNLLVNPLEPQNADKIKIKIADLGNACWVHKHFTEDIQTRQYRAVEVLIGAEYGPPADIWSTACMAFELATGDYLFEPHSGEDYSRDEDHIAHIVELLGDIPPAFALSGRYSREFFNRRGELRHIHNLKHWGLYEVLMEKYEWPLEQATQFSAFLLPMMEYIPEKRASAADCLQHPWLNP
For test [4] the target is unchanged. As to conditions: at 10 µM.
For test [5], the target named is T1, Serine/threonine-protein kinase 4 (Homo sapiens) (UniProt Q13043).
T1 sequence (whole entry): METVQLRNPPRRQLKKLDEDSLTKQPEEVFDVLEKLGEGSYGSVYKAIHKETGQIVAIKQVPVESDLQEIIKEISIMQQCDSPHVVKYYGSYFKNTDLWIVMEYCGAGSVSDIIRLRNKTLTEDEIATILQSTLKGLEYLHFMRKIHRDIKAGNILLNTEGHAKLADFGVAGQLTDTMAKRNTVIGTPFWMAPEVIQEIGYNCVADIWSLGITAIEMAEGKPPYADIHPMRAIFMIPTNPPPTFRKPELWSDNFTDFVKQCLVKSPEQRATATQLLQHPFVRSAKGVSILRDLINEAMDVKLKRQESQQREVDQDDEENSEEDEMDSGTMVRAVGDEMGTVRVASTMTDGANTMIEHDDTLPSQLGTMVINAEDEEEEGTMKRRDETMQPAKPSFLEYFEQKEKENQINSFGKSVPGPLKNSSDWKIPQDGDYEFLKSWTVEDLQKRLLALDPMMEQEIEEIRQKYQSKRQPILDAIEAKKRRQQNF
Conditions: at 1 µM.

For test [6], the target named is T1, Serine/threonine-protein kinase 4 (Homo sapiens). As to conditions: at 10 µM.
Test [7] deals with T2, Serine/threonine-protein kinase 3 (Homo sapiens) (UniProt Q13188).
T2 sequence (whole entry): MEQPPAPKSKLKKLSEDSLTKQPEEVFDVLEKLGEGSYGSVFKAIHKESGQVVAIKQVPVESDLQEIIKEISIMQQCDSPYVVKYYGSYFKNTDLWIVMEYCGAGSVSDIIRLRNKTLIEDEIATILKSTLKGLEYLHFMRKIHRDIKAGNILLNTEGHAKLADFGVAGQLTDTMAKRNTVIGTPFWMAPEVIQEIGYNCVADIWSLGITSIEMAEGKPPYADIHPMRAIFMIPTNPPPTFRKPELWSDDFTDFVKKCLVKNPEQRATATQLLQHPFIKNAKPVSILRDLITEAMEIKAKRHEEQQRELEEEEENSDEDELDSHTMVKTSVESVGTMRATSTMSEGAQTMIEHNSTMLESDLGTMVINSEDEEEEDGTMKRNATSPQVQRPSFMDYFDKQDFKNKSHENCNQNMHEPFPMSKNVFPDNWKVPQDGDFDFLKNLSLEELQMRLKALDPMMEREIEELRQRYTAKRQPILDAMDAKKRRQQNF
As to conditions: at 1 µM.

Test [8] concerns the target T2, Serine/threonine-protein kinase 3 (Homo sapiens). As to conditions: at 10 µM.
Test [9] addresses Serine/threonine-protein kinase 24 (Homo sapiens) (UniProt Q9Y6E0). As to conditions: at 1 µM.
For test [10] the target is unchanged. As to conditions: at 10 µM.

Sequence of Ribosomal protein S6 kinase alpha-4 (Homo sapiens) (O75676 whole entry, looked up): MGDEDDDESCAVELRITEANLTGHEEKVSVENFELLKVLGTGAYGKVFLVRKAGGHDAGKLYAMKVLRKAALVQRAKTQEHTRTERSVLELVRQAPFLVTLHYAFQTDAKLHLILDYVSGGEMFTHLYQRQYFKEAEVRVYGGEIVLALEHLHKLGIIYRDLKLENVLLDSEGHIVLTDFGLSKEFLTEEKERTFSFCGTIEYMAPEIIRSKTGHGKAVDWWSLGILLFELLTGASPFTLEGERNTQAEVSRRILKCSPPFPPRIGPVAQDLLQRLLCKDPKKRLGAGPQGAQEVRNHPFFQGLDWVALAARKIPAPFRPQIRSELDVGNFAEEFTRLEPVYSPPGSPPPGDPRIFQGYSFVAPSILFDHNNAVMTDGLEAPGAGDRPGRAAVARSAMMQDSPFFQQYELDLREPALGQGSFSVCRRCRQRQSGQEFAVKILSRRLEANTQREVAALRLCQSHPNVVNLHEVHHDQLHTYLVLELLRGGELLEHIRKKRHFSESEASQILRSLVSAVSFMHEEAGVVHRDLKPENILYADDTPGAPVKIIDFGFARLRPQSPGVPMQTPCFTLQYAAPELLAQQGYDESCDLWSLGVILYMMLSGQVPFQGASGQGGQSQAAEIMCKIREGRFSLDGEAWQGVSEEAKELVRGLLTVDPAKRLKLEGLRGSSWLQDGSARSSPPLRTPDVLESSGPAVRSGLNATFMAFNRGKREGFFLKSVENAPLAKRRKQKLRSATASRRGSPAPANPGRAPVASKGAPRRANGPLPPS
Sequence of Serine/threonine-protein kinase 24 (Homo sapiens) (Q9Y6E0 whole entry, looked up): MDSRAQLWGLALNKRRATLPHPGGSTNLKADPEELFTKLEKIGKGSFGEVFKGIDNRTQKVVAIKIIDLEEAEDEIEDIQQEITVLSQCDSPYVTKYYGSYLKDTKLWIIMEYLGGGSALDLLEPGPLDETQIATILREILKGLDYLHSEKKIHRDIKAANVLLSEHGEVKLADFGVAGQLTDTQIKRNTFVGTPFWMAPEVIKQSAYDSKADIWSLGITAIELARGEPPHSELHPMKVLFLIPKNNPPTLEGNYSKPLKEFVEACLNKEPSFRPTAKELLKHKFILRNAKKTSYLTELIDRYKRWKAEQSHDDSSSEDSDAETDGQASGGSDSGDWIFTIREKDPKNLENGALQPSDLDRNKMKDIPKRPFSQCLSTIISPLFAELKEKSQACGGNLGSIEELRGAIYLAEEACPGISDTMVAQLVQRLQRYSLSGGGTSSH

For the molecule `C[S+]([O-])c1ccc(-c2nc(-c3ccc(F)cc3)c(-c3ccncc3)[nH]2)cc1` (centres undefined), the residual activity in [1] came out at 102%; in [2], 81%; in test [3] it was 102%; in [4], 101%; in [5], 111%; in [6], 109%. The residual activity in test [7] worked out at 104%; in [8], 93%; in [9], 115%; in test [10] it was 102%.

`COc1cc2ncnc(Nc3ccc(OCc4ccccc4)cc3)c2cc1OC`: the residual activity in test [1] came to 99%; in test [2], 101%; in [3], 122%; in test [4] it was 89%; in [5] it was 95%; in test [6] it was 104%. The residual activity in test [7] was 111%; in test [8] it was 81%; in test [9], 70%; in test [10], 90%.

In the case of `O=C1Nc2ccc3ncsc3c2/C1=C/c1c[nH]cn1`, the residual activity in test [1] is 20%; in test [2], 6%; in test [3], 98%; in [4], 68%; in test [5] it was 1%; in [6], 3%. Moreover, the residual activity in [7] was determined as 2%; in test [8], 1%; in [9] it was 3%; in test [10], 0%.

For `COc1cc(OC)c(/C=C2\C(=O)Nc3ccccc32)c(OC)c1`, the residual activity in test [1] amounted to 96%; in test [2], 94%; in test [3] it was 101%; in test [5], 108%; in test [6], 105%; in [7], 102%. Also, the residual activity in test [8] was found to be 91%; in [9], 80%; in [10], 76%.

Consider `O=C1NC(=O)c2c1c1c3ccccc3n3c1c1c2c2ccccc2n1C1CCC3O1`, for which the residual activity is 56% in [1]; 64% in test [2]; 99% in test [3]; 96% in [4]; 19% in test [5]; -1% in [6]. Also, the residual activity in [7] is 10%; in [8], 12%; in test [9], 80%; in test [10] it was 65%.

On to `N/C(=N\[N+](=O)[O-])N/N=C\c1ccc(-c2cccc([N+](=O)[O-])c2)o1`, for which the residual activity in [1] was 97%; in test [2], 84%; in test [9] it was 98%; in test [10], 79%.

As to `COC(=O)[C@@]1(O)C[C@H]2O[C@]1(C)n1c3ccccc3c3c4c(c5c6ccccc6n2c5c31)C(=O)NC4`, the residual activity in test [1] is -1%; in [2], 0%; in test [3] it was 11%; in [4], 2%; in test [5], 5%; in test [6], 1%. Also, the residual activity in [7] stood at 2%; in test [8], 1%; in test [9] it was 14%; in test [10] it was 0%.

As for `CCc1nc(-c2ccc(OC)cc2)[nH]c1-c1ccncc1`, the residual activity in test [3] was 123%; in [4], 103%; in test [6] it was 111%.

Regarding `O=C1c2ccccc2-c2nc3nnnn3nc21`, the residual activity in [1] was 108%; in test [2] it was 108%; in [3] it was 107%; in test [4], 83%; in test [5] it was 108%; in [6] it was 110%.

In the case of `O=[N+]([O-])/C=C/c1ccc2c(c1)OCO2`, the residual activity in [1] amounted to 90%; in test [2] it was 101%; in test [3], 120%; in test [4], 93%; in test [5], 101%; in test [7], 104%. The residual activity in test [8] was 91%; in test [9], 77%; in test [10], 75%.

On to `COc1ccc2c(c[n+](C)c3c4cc5c(cc4ccc23)OCO5)c1OC`, for which the residual activity was determined as 94% in test [2]; 110% in test [3]; 66% in test [4]; 92% in test [5]; 98% in [6]; 94% in test [8]. In addition, the residual activity in [9] and in test [10] was 73% in each case.

As to `O=c1[nH]c2ccccc2n1C1CCN(Cc2ccc(-c3nc4cc5[nH]cnc5cc4nc3-c3ccccc3)cc2)CC1`, the residual activity in test [1] came to 106%; in test [2], 96%; in [3], 112%; in [4], 91%; in test [5] it was 102%; in [6], 80%. Further, the residual activity is 106% in test [7], 80% in [8], 72% in test [9] and 80% in [10].

Consider `CN[C@@H]1C[C@H]2O[C@@](C)([C@@H]1OC)n1c3ccccc3c3c4c(c5c6ccccc6n2c5c31)C(=O)NC4`, for which the residual activity in [1] was 1%; in test [2], -1%; in test [4], 40%.

Regarding `COc1ccc2c(c1)/C(=C/c1cnc[nH]1)C(=O)N2`, the residual activity was 63% in test [1], 19% in test [2], 16% in [7] and 3% in test [8].

As for `CCn1cnc2c(Nc3cccc(Cl)c3)nc(N[C@@H]3CCCC[C@@H]3N)nc21`, the residual activity came out at 79% in [1]; 60% in test [2]; 95% in [3]; 71% in test [4]; 64% in test [5]; 47% in [6]. Besides, the residual activity in test [8] worked out at 70%; in test [9], 78%; in [10], 59%.

Turning to `CC(C)(C)c1cc(C=C(C#N)C#N)cc(Br)c1O`, the residual activity was found to be 105% in test [3], 104% in [5], 119% in [6] and 100% in test [10].

With `CC(C)[C@H](CO)Nc1nc(Nc2cccc(Cl)c2)c2ncn(C(C)C)c2n1`, the residual activity in test [1] came to 95%; in [2], 62%; in [3], 73%; in [4], 17%; in test [5], 63%; in [6], 30%. Besides, the values for the residual activity in test [9] and in test [10] were 58% and 20%, respectively.

On to `c1cc(-c2cnn3cc(-c4ccc(OCCN5CCCCC5)cc4)cnc23)ccn1`, for which the residual activity in test [1] is 103%; in test [2], 70%.
